Data on 23 compounds can be found in PubChem BioAssay (NCATS).

Molecules are shown by their SMILES. Several values for one entry are separate records, joined by “and”; a condition that tells them apart may be missing. Equal entries are not always repeated. Records with an inconclusive call do not appear. Unmarked numbers belong to inactive results. Activity calls are given as the source filed them. Calls follow the shape of the dose curve; as a rule, active = well fitted curve in the direction sought with a large enough effect; inconclusive = small, poorly fitted or top-dose-only effect, or another doubt; inactive = no such curve, though single readings can be large; an effect the other way counts as inactive or inconclusive. Square brackets hold non-standard residues; d marks the D form. Peptide text beside a SMILES is read from it. ξ: configuration not given here. ξPhe(βξ-Me) = CC(c1ccccc1)C(N)C(=O)O; GABA = NCCCC(=O)O

For experiment [1], the target named is Cellular tumor antigen p53 (Homo sapiens) (UniProt P04637). In words: Primary qHTS for small molecule compounds that upregulate eGFP-tagged delta133p53alpha (in N-terminal) cells. (AID 2060322). Also: nearly all actives have a fitted effect of over 75% in size. Also: potency is read from the fitted curve at half-maximal effect.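 As to activation: series mostly up to about 56 µM; 0% = DMSO vehicle and 100% = reference activator.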 The note with it: NCI-H358 eGFP-delta133p53alpha fluorescence, 24 h; activation: active compounds read high. In outline: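 NCI-H358 cells pre-induced 24 h with 10 ng/ml doxycycline to express N-terminal eGFP-delta133p53alpha, then dosed 24 h at 37C without doxycycline; fixed, Hoechst-stained, GFP intensity by laser scanning cytometry, normalized to DMSO (0%) and 57.5 uM 5-azacytidine (100%).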

For experiment [2], the target named is Aldehyde dehydrogenase, mitochondrial (Homo sapiens) (UniProt P05091). In words: qHTS for Inhibitors of the Aldehyde Dehydrogenase Family (ALDH2) Primary screen (AID 2061308).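 Also: plate controls were vehicle for no effect and reference inhibitor for full effect; nearly all actives have a fitted effect of over 55% in size.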
For experiment [3], the target named is Retinaldehyde dehydrogenase 3 (Homo sapiens) (UniProt P47895). In words: qHTS for Inhibitors of the Aldehyde Dehydrogenase Family (ALDH1A3) Primary screen (AID 2061315).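 Also: plate controls were DMSO vehicle for no effect and reference inhibitor for full effect.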

Chain of Cellular tumor antigen p53 (Homo sapiens) (P04637 whole entry, looked up): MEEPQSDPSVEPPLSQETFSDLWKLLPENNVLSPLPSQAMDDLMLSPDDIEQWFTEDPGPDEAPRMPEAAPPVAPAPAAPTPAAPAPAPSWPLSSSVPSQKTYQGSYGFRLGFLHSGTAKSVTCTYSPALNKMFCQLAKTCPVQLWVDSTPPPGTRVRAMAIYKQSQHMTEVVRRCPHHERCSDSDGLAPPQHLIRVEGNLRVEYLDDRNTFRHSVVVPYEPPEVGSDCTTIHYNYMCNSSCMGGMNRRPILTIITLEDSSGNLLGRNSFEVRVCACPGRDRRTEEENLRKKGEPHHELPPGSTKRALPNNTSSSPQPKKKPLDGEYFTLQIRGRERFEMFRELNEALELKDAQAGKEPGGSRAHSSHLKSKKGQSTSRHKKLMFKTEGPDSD

`COC1=Cc2c(nc3n(c2=O)C(C)C(=O)NC3(O)C(C)C)OC=C1` (centres undefined): in experiment [1], the activation was -17.6%. In addition, the Potency entry in experiment [2] and in experiment [3] was “inactive” in each case.

On to `COc1ccc2c(c1)C[C@H](C(=O)Nc1ccc(-c3cn[nH]c3)cc1OCCN(C)C)CO2`, for which, in experiment [1], the activation is -0.893%. Also, the Potency result in experiment [2] and in experiment [3] was “inactive” in each case.

For `CC1NC(=O)CNC(=O)C(C(C)C)NC(=O)C2CCCN2C(=O)C(C(C)C)NC(=O)C(Cc2c[nH]c3ccccc23)NC1=O` (centres undefined) (cyclo(GAWVPV); configuration not given here), the activation in experiment [1] was 3.57%. Also, the Potency entry in experiment [2] and in experiment [3] was “inactive” throughout.

As for `C/C=C/C=C/[C@@H]1O[C@](O)([C@H](CC)C(=O)NC/C=C/C=C(\C)[C@@H](OC)[C@@H](C)[C@@H]2O[C@H](/C=C/C=C/C=C(\C)C(=O)c3c(O)ccn(C)c3=O)[C@H](O)[C@@H]2O)[C@H](O)[C@H](O)C1(C)C`, in experiment [1], the activation was 4.58%. In addition, the Potency result in experiment [2] and in experiment [3] was “inactive” in each case.

For the compound `C=C(C)C(=O)O[C@H]1[C@H]2C(=C)C(=O)O[C@@H]2C[C@@H](C)/C=C\C(=O)[C@](C)(O)[C@@H]1OC(C)=O`, the Potency in experiment [1] was 4.65 µM (active). The Potency entry in experiment [2] and in experiment [3] was “inactive” each time.

Take `CCCCC1CCN(CCCC(=O)c2ccccc2C)CC1`: in experiment [1], the activation is 17%. In addition, the Potency entry in experiment [2] and in experiment [3] was “inactive” throughout.

As to `CCN1CCC[C@@H]1CNC(=O)c1ccc2c(c1)NC(=O)c1cccc(C)c1S2`, the activation in experiment [1] is 19.7%. Also, the Potency entry in experiment [2] and in experiment [3] was “inactive” in each case.

With `Nc1nonc1C(=Nc1ccc(F)c(Cl)c1)NO`, the activation in experiment [1] was -6.33%. Moreover, the Potency result in experiment [2] and in experiment [3] was “inactive” each time.

As to `Cc1cc2sc(NC(=O)Cc3ccccc3)nc2cc1Cl`, in experiment [1], the activation is -6.25%. Moreover, the Potency entry in experiment [2] and in experiment [3] was “inactive” in each case.

Take `C=C[C@@]1(C)CC(=O)C2[C@](C)(O1)[C@@H](OC(C)=O)[C@@H](O)[C@H]1C(C)(C)CCC[C@]21C` (some centres undefined): the activation in experiment [1] was -4.33%. The Potency result in experiment [2] and in experiment [3] was “inactive” throughout.

In the case of `CC1CCCC(O)CC(=O)c2c(O)cc(O)cc2CC(=O)O1` (centres undefined), the activation in experiment [1] is 4.58%. Further, the Potency result in experiment [2] and in experiment [3] was “inactive” each time.

With `COc1cc(O)cc(C)c1C(=O)OC1C(CO)OC(n2ccc(=O)[nH]c2=O)C1OC(C)=O` (centres undefined), the activation in experiment [1] was -6.11%. Moreover, the Potency entry in experiment [2] and in experiment [3] was “inactive” throughout.

Consider `COc1cc(C)c(C(=O)NC2C(C)OC(OC3CCC(C)C4C3C=C(C)C3/C(C)=C\CC/C(C)=C/C5(C)C=C(C(=O)O)C(C)CC56OC(=O)/C(=C(\O)C34C)C6=O)C(O)C2(C)O)c(O)c1` (centres undefined), for which, in experiment [1], the activation was 3.82%. Moreover, the Potency entry in experiment [2] and in experiment [3] was “inactive” each time.

Consider `CC(=O)N1CCN(Cc2ccc([C@H](C)Nc3nccc(N4C(=O)OC[C@@H]4C(C)C)n3)cc2)CC1`, for which the activation in experiment [1] is -16.1%. In addition, the Potency result in experiment [2] and in experiment [3] was “inactive” throughout.

As for `CC(=O)O[C@@H]1[C@H](O[C@@H]2O[C@@H](CO)[C@H](O)[C@H]2O)[C@@H](O[C@@H]2O[C@@H](C)[C@H](O[C@@H]3OC[C@@H](O)[C@H](O)[C@H]3O)[C@@H](O)[C@H]2O)[C@H](OC(=O)[C@]23CCC(C)(C)C[C@H]2C2=CCC4[C@@]5(C)CC[C@H](O[C@@H]6O[C@H](C(=O)O)[C@@H](O)[C@H](O)[C@H]6O[C@@H]6O[C@H](CO)[C@H](O)[C@H](O)[C@H]6O)[C@@](C)(C=O)C5CC[C@@]4(C)[C@]2(C)C[C@H]3O)O[C@@H]1C` (some centres undefined), the activation in experiment [1] is 0.893%. The activity change, negative = inhibition in experiment [2] is -0.326% [at 11.2 µM]; in experiment [3] it was -1.8% [at 11.2 µM].

In the case of `CC(C)=CCC[C@](C)(O[C@@H]1O[C@H](CO)[C@@H](O)[C@H](O)[C@H]1O)[C@H]1CC[C@]2(C)[C@@H]1[C@H](O)CC1[C@@]3(C)CC[C@H](O)C(C)(C)C3[C@@H](O[C@@H]3O[C@H](CO)[C@@H](O)[C@H](O)[C@H]3O[C@@H]3OC[C@@H](O)[C@H](O)[C@H]3O)C[C@]12C` (some centres undefined), the activation in experiment [1] is -15.3%. Further, the Potency entry in experiment [2] and in experiment [3] was “inactive” each time.

On to `CC(C)n1cnc2c(-c3cnc(N)nc3)nc(N3CCOCC3)nc21`, for which, in experiment [1], the activation was 15.7%. Further, the Potency result in experiment [2] and in experiment [3] was “inactive” throughout.

Regarding `COc1ccc(C(OC2OC(CO)C(O)C(O)C2O)C(C)O)cc1` (centres undefined), in experiment [1], the activation is 9.82%. For the same compound, the Potency result in experiment [2] and in experiment [3] was “inactive” each time.

Regarding `COCCOCCOc1ccc(C2=N[C@@](C)(C(=O)O)CS2)c(O)c1`, the activation in experiment [1] was 1.67%. The Potency entry in experiment [2] and in experiment [3] was “inactive” in each case.

Turning to `CC1(C)CC[C@]2(C(=O)O[C@@H]3O[C@H](CO[C@@H]4O[C@H](CO)[C@@H](O)[C@H](O)[C@H]4O[C@@H]4O[C@H](CO)[C@@H](O)[C@H](O)[C@H]4O)[C@@H](O)[C@H](O[C@@H]4O[C@H](CO)[C@@H](O)[C@H](O)[C@H]4O)[C@H]3O)CC[C@]3(C)C(=CCC4[C@@]5(C)CC[C@@H](O)[C@@](C)(C(=O)O[C@@H]6O[C@H](CO)[C@@H](O)[C@H](O)[C@H]6O)C5CC[C@]43C)[C@@H]2C1` (some centres undefined), in experiment [1], the activation is -7.63%. Further, the figures for the activity change, negative = inhibition in experiment [2] and in experiment [3] were 5.56% [at 11.2 µM] and 9.33% [at 11.2 µM], respectively.

In the case of `C/C=C(\C)C(=O)O[C@@H]1[C@@H](C)[C@]2(O)[C@@H]3C=C(C)C(=O)[C@H]3CC(CO)=C[C@H]2C2C(C)(C)[C@@]21OC(=O)C(C)CC` (some centres undefined), the activation in experiment [1] is -1.79%. The Potency entry in experiment [2] and in experiment [3] was “inactive” throughout.

With `CC(C)CC1NC(=O)C(C(C)c2ccccc2)NC(=O)C(C(C)C)NC(=O)C(C)NC(=O)CCCNC(=O)C(Cc2c[nH]c3ccccc23)NC(=O)C(C)NC1=O` (stereo not drawn) (cyclo([GABA]AV[ξPhe(βξ-Me)]LAW); configuration not given here), the activation in experiment [1] was 8.4%. The Potency result in experiment [2] and in experiment [3] was “inactive” throughout.

Take `Nc1ccc(S(=O)(=O)Nc2nccs2)cc1`: the activation in experiment [1] was 18.4% and 0.333%. Also, the Potency entry in experiment [2] and in experiment [3] was “inactive” each time.
